Counter-ions that a name gives are not always drawn.
How the values were obtained:
Test in all cases: cell proliferation relative to vehicle (% of vehicle); higher = less growth inhibition
Conditions in all cases: 72 h
[1] = tested on: U2932 TK216-resistant clone 2
Method in brief: (§1)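 Parental U2932 cells (ABC-DLBCL) and two clones made resistant to an ETS-targeting agent by almost a year of repeated exposure were treated for 72 h with 348 targeted inhibitors at 500 nM or 50 nM. MTT was then applied for 4 h, the reaction was stopped with 25% SDS, and absorbance was measured on a Cytation 3. Values express proliferation as percent of proliferating cells compared with DMSO vehicle.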

[2] = tested on: U2932 TK216-resistant clone 3
Method in brief: as §1

U2932 parental = tested on: U2932 parental
Method in brief: as §1

Row | Structure (SMILES) | cell proliferation ([1]; 50 nM) | cell proliferation ([1]; 500 nM) | cell proliferation ([2]; 50 nM) | cell proliferation ([2]; 500 nM) | cell proliferation (U2932 parental; 50 nM) | cell proliferation (U2932 parental; 500 nM)
1 | COc1cc(OCc2cccc(-c3ccccc3)c2C)cc(OC)c1CN1CCCC[C@H]1C(=O)O [PD-1/PD-L1 inhibitor 1] | 103 | 99.6 | 96.8 | 104 | 101 | 95.3
2 | CN(C)CC[C@H](CSc1ccccc1)Nc1ccc(S(=O)(=O)NC(=O)c2ccc(N3CCN(Cc4ccccc4-c4ccc(Cl)cc4)CC3)cc2)cc1[N+](=O)[O-] | 89.5 | 39.6 | 96.6 | 37.4 | 92 | 61.2
3 | NC(=O)c1ncn([C@@H]2O[C@H](CO)[C@@H](O)[C@H]2O)c1O [Mizoribine] | 104 | 108 | 100 | 99.7 | 104 | 102
4 | C[C@@H](Oc1cc(-n2cnc3ccc(CN4CCN(C)CC4)cc32)sc1C(N)=O)c1ccccc1C(F)(F)F | 8.44 | 10 | 5.99 | 14.8 | 8 | 10.6
5 | Cc1cn(-c2cc(NC(=O)c3ccc(C)c(Nc4nccc(-c5cccnc5)n4)c3)cc(C(F)(F)F)c2)cn1 [Nilotinib (AMN-107)] | 106 | 110 | 102 | 106 | 103 | 103
6 | O=C(NCc1ccncc1)C12CC3CC(C1)CC(c1ccc(Cl)cc1)(C3)C2 | 105 | 91.5 | 105 | 98.3 | 98.2 | 98.2
7 | CCCCCCNC(=O)n1cc(F)c(=O)[nH]c1=O [Carmofur] | 98.3 | 101 | 104 | 99.8 | 102 | 103
8 | CNC(=O)c1ccccc1Sc1ccc2c(/C=C/c3ccccn3)n[nH]c2c1 [Axitinib] | 110 | 92.8 | 102 | 92.8 | 95.6 | 87.4
9 | COCCOc1ccc2c(c1)ncn2-c1ccc2cccc(N3CCC(N)CC3)c2n1 | 107 | 106 | 103 | 94 | 99.8 | 90.4
10 | COc1cc2c(c(OC)c1OC)-c1c(cc3c(c1OC)OCO3)CC(C)C(C)C2 (stereo unspecified) [Schisandrin B (Sch B)] | 99.1 | 104 | 108 | 97.6 | 97.2 | 95.9
11 | Cc1cc(C(C)Nc2ccccc2)c2nc(N3CCOCC3)cc(=O)n2c1 (stereo unspecified) | 103 | 101 | 105 | 98.3 | 102 | 92.9
12 | COc1cccc(-c2cc(F)ccc2C2Cc3nc(N)nc(C)c3C(=O)N2)n1 (stereo unspecified) | 6.3 | 4.81 | 22.6 | 18.7 | 7.13 | 6.37
13 | CC(=O)c1c(C)c2cnc(Nc3ccc(N4CCNCC4)cn3)nc2n(C2CCCC2)c1=O | 93.7 | 85.1 | 97.3 | 92.5 | 87.6 | 88.8
14 | CN(c1ncccc1CNc1nc(Nc2ccc3c(c2)CC(=O)N3)ncc1C(F)(F)F)S(C)(=O)=O | 95.6 | 91.2 | 99.2 | 95.2 | 96.9 | 87.2
15 | CC[C@@]1(O)C(=O)OCc2c1cc1n(c2=O)Cc2cc3cc(O)ccc3nc2-1 [(S)-10-Hydroxycamptothecin] | 4.11 | 1.46 | 7.4 | 5.84 | 2.21 | 0.765
16 | COc1ccc(-c2ccc3c(N4CCOCC4)nc(N4C[C@@H](C)O[C@@H](C)C4)nc3n2)cc1CO | 95.3 | 46.8 | 98.9 | 49.3 | 91.4 | 57.7
17 | Oc1ccc(-c2nc(-c3ccc(F)cc3)c(-c3ccncc3)[nH]2)cc1 | 109 | 105 | 96.2 | 98.7 | 102 | 99.2
18 | Nc1ncn([C@H]2C[C@H](O)[C@@H](CO)O2)c(=O)n1 [Decitabine] | 72.5 | 59.1 | 92.9 | 78.3 | 85.1 | 73.1
19 | C#Cc1cccc(Nc2ncnc3cc(OC)c(OCCCCCCC(=O)NO)cc23)c1 | 93.7 | 43.4 | 96.3 | 52.5 | 89.5 | 43.9
20 | CCN(CC)CCNC(=O)c1ccc(N)cc1 [Procainamide HCl] | – | – | – | – | 93.9 | 95.9
21 | CCc1c2c(nc3ccc(OC(=O)N4CCC(N5CCCCC5)CC4)cc13)-c1cc3c(c(=O)n1C2)COC(=O)[C@]3(O)CC [Irinotecan] | – | – | – | – | 94.3 | 50.5
22 | CCCCCCCCCCCCc1ccc(S(=O)(=O)Nc2nncs2)cc1 | 102 | 88.7 | 102 | 100 | 101 | 100
23 | COc1ccc(C2=N[C@H](c3ccc(Cl)cc3)[C@H](c3ccc(Cl)cc3)N2C(=O)N2CCNC(=O)C2)c(OC(C)C)c1 [Nutlin-3b] | 105 | 96.6 | 100 | 107 | 102 | 99.6
24 | Clc1ccc(Nc2nnc(Cc3ccncc3)c3ccccc23)cc1 [Vatalanib (PTK787) 2HCl] | 109 | 99.8 | 108 | 113 | 93.1 | 102
